Measurements published in PubChem BioAssay (NCATS).
Records with an inconclusive call do not appear. Activity calls are given as the source filed them. Unless noted, calls come from the whole dose curve; as a rule, active = well fitted curve in either direction with a large enough effect (not every such curve was filed as active); inconclusive = small, poorly fitted or top-dose-only effect, or another doubt; inactive = flat fitted curve, though single readings scatter.

What was measured:
[1] = biological target: Lysosomal acid glucosylceramidase (Homo sapiens) (UniProt P04062); assay: Glucocerebrosidase-p2 (AID 348; in the data active = potency below about 10 µM; note: potency is the fitted concentration of half-maximal effect); conditions: purified GBA, blue fluorogenic substrate, 40 min
Chain of Lysosomal acid glucosylceramidase (Homo sapiens) (P04062 whole entry, looked up): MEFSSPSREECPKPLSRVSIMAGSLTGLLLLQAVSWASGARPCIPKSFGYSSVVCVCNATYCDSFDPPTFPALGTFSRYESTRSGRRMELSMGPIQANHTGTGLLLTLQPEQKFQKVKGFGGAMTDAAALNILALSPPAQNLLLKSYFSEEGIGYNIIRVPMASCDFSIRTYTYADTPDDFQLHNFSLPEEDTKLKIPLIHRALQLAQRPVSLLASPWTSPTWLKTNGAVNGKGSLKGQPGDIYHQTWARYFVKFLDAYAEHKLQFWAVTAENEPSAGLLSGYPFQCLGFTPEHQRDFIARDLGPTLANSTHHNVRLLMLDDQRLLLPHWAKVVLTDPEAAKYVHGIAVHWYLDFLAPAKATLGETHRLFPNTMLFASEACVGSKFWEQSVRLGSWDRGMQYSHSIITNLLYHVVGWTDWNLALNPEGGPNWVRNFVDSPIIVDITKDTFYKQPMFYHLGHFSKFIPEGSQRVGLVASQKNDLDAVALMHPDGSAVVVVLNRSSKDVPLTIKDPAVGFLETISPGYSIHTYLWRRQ
Method in brief: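 Compounds titrated from 0.6 nM upwards against 0.2 nM enzyme in pH 5.9 citric acid/KH2PO4, taurocholate, tween-20; blue fluorogenic substrate 80 uM, 40 min room temperature, stopped and read Ex 365/Em 440 for AC50.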

[2] = AP1 Signaling Pathway (AID 357); conditions: ME-180 AP-1-bla reporter, EGF-induced, beta-lactamase ratio, 5 h; at 7.69 µM (top of the series) unless noted;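 note: ME-180 reporter cells stimulated with EGF at its EC50 level; % is set by controls: 0 for no effect and ±100 for the full control effect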
Method in brief: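 In this screen, ME-180 cells in Opti-MEM with 0.5% dialyzed FBS received EC50 EGF and compound titrations for 5 h. AP-1 reporter beta-lactamase was detected via CCF4 ratio, giving AC50 for positive and negative modulators.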

[3] = biological target: Cytochrome P450 1A2 (Homo sapiens) (UniProt P05177); assay: p450-cyp1a2 (AID 410; calls by dose curve; note: potency is the fitted concentration of half-maximal effect;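 for activity change, negative = inhibition: -100% = full effect of reference inhibitor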); conditions: recombinant CYP1A2, luciferin-ME demethylation, luminescence; series mostly up to 57 µM
Chain of Cytochrome P450 1A2 (Homo sapiens) (P05177 whole entry, looked up): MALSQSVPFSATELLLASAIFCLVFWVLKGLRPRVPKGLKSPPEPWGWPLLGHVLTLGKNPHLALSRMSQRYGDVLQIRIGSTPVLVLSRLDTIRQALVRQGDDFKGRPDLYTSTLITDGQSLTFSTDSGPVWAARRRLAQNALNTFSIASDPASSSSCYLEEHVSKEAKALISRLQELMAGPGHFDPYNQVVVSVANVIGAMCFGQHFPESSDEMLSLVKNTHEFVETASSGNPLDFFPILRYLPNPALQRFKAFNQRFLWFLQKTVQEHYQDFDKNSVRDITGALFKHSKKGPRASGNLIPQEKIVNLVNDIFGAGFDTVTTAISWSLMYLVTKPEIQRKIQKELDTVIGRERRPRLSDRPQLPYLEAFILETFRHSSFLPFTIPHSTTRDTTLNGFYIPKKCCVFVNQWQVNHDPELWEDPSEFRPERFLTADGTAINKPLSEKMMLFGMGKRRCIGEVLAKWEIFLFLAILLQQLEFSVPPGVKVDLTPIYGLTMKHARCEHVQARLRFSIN
Method in brief: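 Luminescent readout of luciferin formed from Luciferin-ME by human CYP1A2; data normalized against complete inhibition by 57 uM furafylline. Enzyme 20nM, substrate 100uM at Km, 100mM KPO4 buffer, 60 min reaction at room temperature.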

[4] = NFAT Signaling Pathway (AID 444); conditions: Jurkat NFAT-bla M1, carbachol, beta-lactamase ratio, 5 h; at 7.69 µM (top of the series) unless noted;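 note: carbachol stimulus at about its EC50 of 1 µM final; % is set by controls: 0 for no effect and ±100 for the full control effect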
Method in brief: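 Jurkat cells carrying an NFAT-driven β-lactamase reporter and co-transfected muscarinic M1 receptor were treated with compound plus carbachol (1 uM final, an EC50 level) for 5 h at 37 °C. CCF4 loading followed for 1 h at RT; 460/530 nm ratio gave %activity.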

[5] = Stat Signaling Pathway (AID 446); conditions: ME-180 SIE beta-lactamase reporter, IL-6 stimulated, 5 h; at 7.69 µM (top of the series) unless noted;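 note: ME-180 cervical cancer cells given 40 pM IL-6 alongside compound; SIE-controlled beta-lactamase reporter measured as 460/530 nm FRET emission ratio; % is set by controls: 0 for no effect and ±100 for the full control effect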
Method in brief: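 Screening format detects activators and inhibitors alike: ME-180 SIE-bla cells stimulated at 40 pM IL-6 for 5 hrs with compound, then dual-emission beta-lactamase read at 405 nm excitation.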

[6] = biological target: Glucocorticoid receptor (Homo sapiens) (UniProt P04150); assay: GR-EFC Redistribution (AID 451; calls by dose curve; note: potency is the fitted concentration of half-maximal effect); conditions: CHO-K1 GR-EFC translocation, beta-gal luminescence, 2 h
Chain of Glucocorticoid receptor (Homo sapiens) (P04150 whole entry, looked up, the tested form may be a part): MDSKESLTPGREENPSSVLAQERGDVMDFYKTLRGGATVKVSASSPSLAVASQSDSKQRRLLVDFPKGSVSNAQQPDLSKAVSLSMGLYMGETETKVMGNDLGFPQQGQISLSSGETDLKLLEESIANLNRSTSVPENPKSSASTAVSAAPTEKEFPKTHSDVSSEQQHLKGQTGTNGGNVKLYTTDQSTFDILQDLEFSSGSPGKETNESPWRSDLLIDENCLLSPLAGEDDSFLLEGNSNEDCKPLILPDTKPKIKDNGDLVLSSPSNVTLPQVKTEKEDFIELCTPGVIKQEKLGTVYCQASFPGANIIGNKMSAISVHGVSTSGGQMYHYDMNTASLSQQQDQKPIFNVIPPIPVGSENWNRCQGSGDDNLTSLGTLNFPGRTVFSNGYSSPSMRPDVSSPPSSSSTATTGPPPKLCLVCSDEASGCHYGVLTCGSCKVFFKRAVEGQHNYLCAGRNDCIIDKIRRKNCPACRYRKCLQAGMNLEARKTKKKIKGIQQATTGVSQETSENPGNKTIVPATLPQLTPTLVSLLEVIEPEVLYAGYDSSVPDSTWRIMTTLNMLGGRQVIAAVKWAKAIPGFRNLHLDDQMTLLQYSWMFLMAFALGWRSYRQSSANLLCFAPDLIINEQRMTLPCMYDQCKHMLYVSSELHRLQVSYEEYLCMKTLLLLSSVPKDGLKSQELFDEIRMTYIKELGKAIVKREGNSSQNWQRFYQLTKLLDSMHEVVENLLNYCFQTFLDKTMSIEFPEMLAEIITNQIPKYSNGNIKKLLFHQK
Method in brief: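 CHO-K1 cells stably expressing nuclear-localized β-gal enzyme acceptor and GR fused C-terminally to the enzyme donor fragment; ligand-driven nuclear translocation restores β-gal by complementation. Compounds titrated up to 46 uM final, 2 h at 37 °C; luminescence read.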

[7] = biological target: Mitogen-activated protein kinase 10 (Mus musculus) (UniProt Q61831); assay: JNK3 AlphaScreen Assay (AID 530); conditions: JNK3 lysate, c-Jun phosphorylation; series mostly up to 57.1 µM;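 note: kinase came from lysate of stimulated human HepG2 cells; signal reports phosphorylation of biotinylated GST-cJun 1-79 at Ser73 with 10 µM ATP; % is set by controls: 0 for no effect and ±100 for the full control effect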
Method in brief: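 Inhibitors reduce antibody binding to phosphorylated biotin-cJun, lowering AlphaScreen luminescence. Lysates from HepG2 cells pre-activated by IL-1beta plus TNF-alpha supplied JNK3; compounds were titrated.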

[8] = biological target: 3',5'-cyclic-AMP phosphodiesterase 4B (Homo sapiens) (UniProt Q07343); assay: qHTS Assay for Inhibitors of PDE-IV (AID 607; active = well fitted activation curve with a large enough effect in the main read-out, with a control signal flat, not every such curve was filed as active; note: % of control where 0% means no effect); conditions: HEK293 ACTOne CNG channel cells, membrane potential fluorescence; series mostly up to 22.9 µM
Chain of 3',5'-cyclic-AMP phosphodiesterase 4B (Homo sapiens) (Q07343 whole entry, looked up): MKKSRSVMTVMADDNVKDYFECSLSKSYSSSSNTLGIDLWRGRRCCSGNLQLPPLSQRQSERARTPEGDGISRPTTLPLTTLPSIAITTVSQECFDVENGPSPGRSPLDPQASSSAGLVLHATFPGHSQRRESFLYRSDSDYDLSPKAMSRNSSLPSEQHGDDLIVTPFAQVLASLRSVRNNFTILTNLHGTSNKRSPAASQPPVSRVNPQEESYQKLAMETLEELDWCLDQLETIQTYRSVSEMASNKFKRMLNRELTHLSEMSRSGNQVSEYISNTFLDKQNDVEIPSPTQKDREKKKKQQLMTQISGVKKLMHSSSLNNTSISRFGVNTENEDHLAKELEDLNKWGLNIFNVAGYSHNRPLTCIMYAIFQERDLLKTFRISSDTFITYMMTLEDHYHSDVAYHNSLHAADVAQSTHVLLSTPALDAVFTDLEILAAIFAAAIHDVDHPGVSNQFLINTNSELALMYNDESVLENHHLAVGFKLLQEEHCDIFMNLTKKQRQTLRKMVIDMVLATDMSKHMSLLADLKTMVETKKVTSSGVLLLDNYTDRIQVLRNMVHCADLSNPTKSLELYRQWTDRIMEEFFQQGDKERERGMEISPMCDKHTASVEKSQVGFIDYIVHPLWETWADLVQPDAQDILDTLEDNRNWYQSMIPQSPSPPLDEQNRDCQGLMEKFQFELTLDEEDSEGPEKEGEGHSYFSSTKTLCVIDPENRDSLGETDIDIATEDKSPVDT
Method in brief: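 The readout is membrane depolarisation from a cAMP-sensing CNG channel, detected with a potential dye at ex 535/em 590. Cells were HEK293-derived (endogenous PDE-IV) at 1000 cells/well, titrated up to 22.9 uM final.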

[9] = biological target: Cytochrome P450 3A4 (Homo sapiens) (UniProt P08684); assay: qHTS Assay for Activators of Cytochrome P450 3A4 (AID 885; active = well fitted curve in the direction sought with a large enough effect; an effect the other way counts as inactive or inconclusive; note: nearly all actives have a fitted effect of over 65% in size; note: potency is the fitted concentration of half-maximal effect); conditions: recombinant CYP3A4, Luciferin-PPXE luminescence, 60 min; series mostly up to 57.1 µM
Chain of Cytochrome P450 3A4 (Homo sapiens) (P08684 whole entry, looked up): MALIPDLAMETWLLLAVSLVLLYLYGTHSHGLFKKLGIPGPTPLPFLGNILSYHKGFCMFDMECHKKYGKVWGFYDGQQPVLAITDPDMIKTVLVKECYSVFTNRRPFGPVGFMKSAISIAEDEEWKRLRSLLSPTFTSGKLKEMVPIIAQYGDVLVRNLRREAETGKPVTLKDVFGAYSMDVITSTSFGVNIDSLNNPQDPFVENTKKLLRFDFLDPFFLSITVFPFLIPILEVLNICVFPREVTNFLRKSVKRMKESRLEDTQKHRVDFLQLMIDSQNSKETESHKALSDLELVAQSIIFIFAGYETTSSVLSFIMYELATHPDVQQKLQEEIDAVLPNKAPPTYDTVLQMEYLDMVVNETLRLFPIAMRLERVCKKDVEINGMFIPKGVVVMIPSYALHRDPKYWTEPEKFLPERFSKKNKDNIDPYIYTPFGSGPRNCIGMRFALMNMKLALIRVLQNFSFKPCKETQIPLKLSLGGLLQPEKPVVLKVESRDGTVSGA
Method in brief: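 Steps: enzyme/substrate mix dispensed; compound added, 10 min RT; NADPH regeneration solution added, 60 min RT; luciferin detection buffer stops reaction; 20 min later luminescence measured.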

[10] = qHTS Assay for Lipid Storage Modulators (AID 1519; calls by dose curve); conditions: Drosophila S3 cells, BODIPY lipid droplet/cell ratio, laser cytometry, cells loaded with oleic acid; for activity change, negative = inhibition: at 57.5 µM (top of the series)
Method in brief: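 Cells seeded at 5,000 per well were treated with compounds over a concentration series and loaded with oleic acid (400 uM, as added). Lipid droplet fluorescence (488 nm excitation, 500-530 nm channel) was read by laser-scanning cytometry and normalized to 20 uM Triacsin C.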

[11] = Primary qHTS for small molecule stabilizers of the endoplasmic reticulum resident proteome: Secreted ER Calcium Modulated Protein (SERCaMP) assay (AID 1508630; active = well fitted curve in the direction sought with a large enough effect; an effect the other way counts as inactive or inconclusive; note: % is set by controls: 0 for no effect and ±100 for the full control effect); conditions: SH-SY5Y GLuc-SERCaMP (Gaussia luciferase released on ER calcium loss) secretion, thapsigargin, luminescence; series mostly up to 38.4 µM
Method in brief: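 GLuc-SERCaMP-expressing SH-SY5Y cells, pretreated 16 h with compound, are challenged with thapsigargin to empty ER calcium stores; after 4 h, coelenterazine is added directly to the medium and luminescence is imaged.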

[12] = measured here: cell count channel max response
[13] = measured here: lipid channel max response

Row | SMILES | Potency [1] | activity change, negative = inhibition [2] | Potency [3] | activity change, negative = inhibition [4] | activity, negative = inhibition [5] | Potency [6] | outcome [7] | Potency [8] | Potency [9] | activity change, negative = inhibition [10] | max response [10, 12] | max response [10, 13] | Potency [11]
1 | COc1ccc(NC(=O)N2CCCC3(CCN(S(C)(=O)=O)CC3)C2)cc1 | > 11.4 µM (inactive) | -11.2% (inactive) | inactive | 21.9% (inactive) | 17.2% (inactive) | > 46 µM (inactive) | inactive | inactive | inactive | 3.48% (inactive) | -9.3% | -4.34% | inactive
2 | COc1ccc(NC(=O)N2CCC3(CC2)CCN(C(=O)c2csnn2)CC3)cc1 | > 11.4 µM (inactive) | -4.35% (inactive) | 6.31 µM (active) | 3.59% (inactive) | -12% (inactive) | > 46 µM (inactive) | inactive | inactive | inactive | 8.17% (inactive) | 17.2% | 29.5% | inactive
3 | CC(=O)N1CCC[C@@]2(CCN(Cc3ccccc3)C2)C1 | > 11.4 µM (inactive) | -2.69% (inactive) | inactive | 17.1% (inactive) | -3.06% (inactive) | > 46 µM (inactive) | inactive | inactive | inactive | 6.41% (inactive) | 8.55% | 16.4% | inactive
4 | COc1ccc(NC(=O)N2CC3(CCN(C(=O)c4ccc(OC)cc4)CC3)C2)cc1 | > 11.4 µM (inactive) | -11.7% (inactive) | inactive | 16.6% (inactive) | -5.3% (inactive) | > 46 µM (inactive) | inactive | inactive | inactive | 3.98% (inactive) | 12.3% | 17.6% | inactive
5 | O=C(Nc1cccc(F)c1)N1CC[C@@]2(CCCN(C(=O)c3cccc(F)c3)C2)C1 | > 11.4 µM (inactive) | -6.61% (inactive) | 12.6 µM (active) | 16.9% (inactive) | -1.65% (inactive) | > 46 µM (inactive) | inactive | inactive | inactive | 6.49% (inactive) | 12.4% | 22.3% | inactive
6 | CS(=O)(=O)N1CCC2(CC1)CN(C(=O)Nc1cccc(C#N)c1)C2 | > 11.4 µM (inactive) | -6.48% (inactive) | inactive | 14.4% (inactive) | -5.8% (inactive) | > 46 µM (inactive) | inactive | inactive | inactive | 1.36% (inactive) | 4.56% | 8.61% | inactive
7 | O=C(c1csnn1)N1CCC2(CC1)CN(C(c1ccccc1)c1ccccc1)C2 | > 11.4 µM (inactive) | 3.92% (inactive) | inactive | -2.37% (inactive) | -0.642% (inactive) | > 46 µM (inactive) | inactive | inactive | 10 µM (active) | 3.78% (inactive) | 18.7% | 24.2% | inactive
8 | O=C(c1csnn1)N1CCC[C@@]2(CCN(c3ccccn3)C2)C1 | > 11.4 µM (inactive) | -10.6% (inactive) | inactive | -7.38% (inactive) | 8.47% (inactive) | > 46 µM (inactive) | inactive | inactive | inactive | 3.43% (inactive) | 4.63% | 10.9% | inactive
9 | CS(=O)(=O)N1CCC2(CCN(Cc3ccncc3)CC2)CC1 | > 11.4 µM (inactive) | -1.98% (inactive) | inactive | -4.26% (inactive) | 10.3% (inactive) | > 46 µM (inactive) | inactive | inactive | inactive | 5.08% (inactive) | 9.75% | 18.4% | inactive
10 | COC(=O)N1CCC2(CCCN(C(=O)Nc3cccc(F)c3)C2)CC1 | > 11.4 µM (inactive) | -3.15% (inactive) | inactive | -20.9% (inactive) | -5.21% (inactive) | > 46 µM (inactive) | inactive | inactive | inactive | -17.4% (inactive) | -0.146% | -17.1% | inactive
11 | COc1ccc(C(=O)N2CCC[C@@]3(CCN(Cc4ccc(C#N)cc4)C3)C2)cc1 | > 11.4 µM (inactive) | -1.6% (inactive) | inactive | -4.67% (inactive) | 3.73% (inactive) | > 46 µM (inactive) | inactive | inactive | inactive | 3.64% (inactive) | 10.2% | 17.8% | inactive
12 | CC(=O)N1CCC2(CCCN(C(=O)Nc3cccc(F)c3)C2)CC1 | > 11.4 µM (inactive) | -2.22% (inactive) | inactive | 13.9% (inactive) | -6.7% (inactive) | > 46 µM (inactive) | inactive | inactive | inactive | -0.823% (inactive) | -12.4% | -13.5% | inactive
13 | Cn1cccc1C(=O)N1CCC[C@@]2(CCN(Cc3ccc(C#N)cc3)C2)C1 | > 11.4 µM (inactive) | -2.05% (inactive) | inactive | -13.8% (inactive) | -3.28% (inactive) | > 46 µM (inactive) | inactive | inactive | inactive | 4.84% (inactive) | 7.42% | 16.5% | inactive
